# Screens from PubChem BioAssay.
# Shiga toxin inh: Shiga toxin inhibition; Vero cells, Shiga toxin protein synthesis inhibition reporter; inhibition, % at 38.7 µM; 9.2% of 290,000 active; AID 2315; in the data active means inhibition mostly above about 28%, no sharp cut-off; inactive means mostly below about 43%; further: 0% is about no effect
# Lassa entry inh: Lassa virus entry inhibition | Lassa virus pseudotype entry inhibition, cell reporter | Potency, µM (doses to about 37.9 µM), inactives show at the top dose activity change, negative = inhibition, most hits filed as inhibitors | AID 540256 | 1.2% of 300,000 active; calls by dose curve; tested in HEK293 cells; further: potency means the concentration at half of the fitted maximal effect; on the % scale 0 is the no-effect control and ±100 the full control effect; nearly all actives have a fitted effect of over 50% in size
# FMDV antiviral: blocks foot and mouth disease virus. FMDV antiviral cell-based qHTS. Potency, µM (series often up to 57.9 µM), for inactives: top-dose activity change, negative = inhibition, most hits filed as inhibitors. 1.2% of 410,000 active; calls by dose curve; tested in HEK293T cells; further: read-out not given here; potency means the concentration at half of the fitted maximal effect; on the % scale 0 is the no-effect control and ±100 the full control effect; nearly all actives have a fitted effect of over 45% in size
# Marburg entry inh: inhibitors of Marburg virus binding or cell entry; Marburg virus pseudotyped entry inhibition, cell reporter; AID 540276; Potency, µM (doses to about 37.8 µM), for inactives: at the top dose activity change, negative = inhibition, most hits filed as inhibitors; 1.8% of 300,000 active; calls by dose curve; tested in HEK293 cells; further: potency means the concentration at half of the fitted maximal effect; on the % scale 0 is the no-effect control and ±100 the full control effect
# HCV inhibitor: HCV inhibition | AID 651820 | Huh7.5.1 HCVcc-Cre infection, luciferase reporter, 44 h | 3.4% of 340,000 active | Potency, µM (series often up to 41.8 µM), inactives show at the top dose activity change, negative = inhibition, most hits filed as inhibitors; active means well fitted inhibition curve with a large enough effect; inconclusive means small, poorly fitted or top-dose-only effect, or another doubt; inactive means no such curve, though single readings can be large or run the other way; further: potency means the concentration at half of the fitted maximal effect; on the % scale 0 is the no-effect control and ±100 the full control effect
#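 Compounds are dispensed onto cells plated 4 h earlier at 1,000 per well, with HCVcc-Cre virus (about 0.5 moi) added next. Following 44 h of culture, luminescent signal is measured for 15 sec after 15 min with substrate at room temperature.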
# CHX counter-1: counter-screen for Shiga toxin inhibitors: cycloheximide protein synthesis inhibition | 12% of 300,000 active | AID 2314 | cell reporter, cycloheximide protein synthesis inhibition counterscreen | max response, %; in the data active means max response mostly above about 13%, no sharp cut-off; inactive means mostly below about 14%; further: read at 38.3 µM for the half of the compounds with a filed dose; 0% is about no effect
# CHX counter-2: protein synthesis counter-screen activity for Shiga toxin hits; shares compounds with Shiga toxin inh; Cycloheximide counterscreen, protein synthesis reporter, Shiga toxin assay; Potency, µM (highest dose often 38.3 µM), for inactives: top-dose activity (activation), hits mostly activators; 3% of 510 active; calls by dose curve; further: potency means the concentration at half of the fitted maximal effect; 0% is about no effect
# Starred values were filed as active, the others as inactive; ? = inconclusive; nt = not tested or not shown; + = active, no number; [ ] = dose if it differs, or a comment. The list is not random: actives were taken first. Their share in the collection is about 13%.
SMILES,Shiga toxin inh,Lassa entry inh,FMDV antiviral,Marburg entry inh,HCV inhibitor,CHX counter-1,others
CN(CCOc1ccc(Cl)cc1)C(=O)c1cccc(S(=O)(=O)N2CCN(c3ccc(F)cc3)CC2)c1,nt,?,?,7.1µM*,2.8µM*,nt,
Cc1cccc2sc(N(CCN(C)C)C(=O)c3ccc4c(c3)OCCO4)nc12,nt,2%[46.1 µM],-2%,nt,nt,nt,
O=C(NC(N1CCOCC1)C(Cl)(Cl)Cl)c1ccc(F)cc1 (configuration not stated),-18,nt,-10%,3%[46.1 µM],-1%,-1,
CCC(=O)NCC(c1cccs1)S(=O)(=O)c1ccc(C)cc1 (configuration not stated),4,nt,-12%,nt,6%,-3,
N=c1c(S(=O)(=O)c2ccc(Cl)cc2)cc2c(=O)n3ccccc3nc2n1C1CCCCC1,+,-7%[46.1 µM],-2%,18%[46.1 µM],?,14,CHX counter-2=-1%
O=C(NCCN1C(=O)S/C(=C\c2ccc(Cl)cc2)C1=O)c1ccc(F)c(S(=O)(=O)N2CCOCC2)c1,33*,4%,8%,7%,?,-1,CHX counter-2=?
Cc1ccc(OCC(=O)Nc2nnn(C)n2)c(C)c1,83*,18%,48%,5%,-6%,5,CHX counter-2=?
CCn1c(SCC(=O)NCc2ccco2)nc2c1c(=O)n(C)c(=O)n2C,68*,-2%,-2%,12%,1%,-2,CHX counter-2=-1%
Cc1cc(N2CCN(C(=O)c3ccco3)CC2)n2nc(C)c(-c3ccc(Cl)cc3)c2n1,18,nt,nt,1%,nt,-2,
COc1ccc(Nc2nc(N)c([N+](=O)[O-])c(NCCO)n2)cc1,35,-13%,19%,?,0%,11,
O=C(Nc1ccc(CN2CCCCC2)cc1)c1ccc(Br)o1,79*,0%,40%,-4%,?,31*,
CCCc1c(C)nc2ccccc2c1SCCC#N,-22,3%,-28%,-11%,?,-7,
COc1ccc(NC(=O)C(=O)NCCc2ccc(OC)c(OC)c2)c(OC)c1,nt,-5%[46.1 µM],-2%,nt,nt,nt,
COc1ccc(/C=C(\C#N)C(=O)NCc2cccs2)cc1OC,-4,1%,-2%,1%,21%,1,
COCCCNC(=O)c1cn(C)c(=O)c2c1c1ccccc1n2C,33*,-3%[46.1 µM],-2%,0%[46.1 µM],0%,-1,CHX counter-2=1%
O=C(OCc1nc2ccccc2s1)c1cccc(N2C(=O)CCC2=O)c1,58*,8%,15%,4%[46.1 µM],9%,7,CHX counter-2=2%
COc1ccc(-c2cc(-c3ccccc3O)[nH]n2)cc1OC,81*,?,29%,-27%,?,15,CHX counter-2=2.5µM*
N#C/C=C1/NC(=O)c2ccccc2S1,71*,1%,-6%,-2%,18%,1,CHX counter-2=1%
CC(C)N(N=Nc1ccc([N+](=O)[O-])cc1)C(C)C,-4,-9%,-13%,18%,-18%,-1,
CC(C)OC(=O)/C(C#N)=C/c1ccc(-c2ccc(Cl)c(Cl)c2)o1,nt,25%[46.1 µM],1%,nt,nt,nt,
O=C(N/C(=C\c1ccco1)C(=O)N1CCOCC1)c1ccco1,-9,15%,3%,6%[46.1 µM],10%,-3,
O=C(Nc1ccccc1)c1cc2ccccc2c(=O)s1,36*,1%,38%,-2%,?,41*,
Cc1ccc(NC(=O)C2CCCC2)c(Br)c1,nt,18%[46.1 µM],0%,14%[46.1 µM],-10%,nt,
CN(CCC1CCOCC1)C(=O)C1CCC(=O)N(CCc2cccc(F)c2)C1 (configuration not stated),-12,42%,1%,17%,-10%,10,
COc1ccccc1-c1cnc(C(O)c2ccc(F)c(F)c2)[nH]1 (configuration not stated),nt,nt,7%,nt,nt,nt,
SMILES,Shiga toxin inh,Lassa entry inh,FMDV antiviral,Marburg entry inh,HCV inhibitor,CHX counter-1,others
Cc1cccc(/C=C2\Sc3ccc(C(=O)NCC4CCCO4)cc3N(C)C2=O)c1 (configuration not stated),-4,?,-25%,7.1µM*,?,-4,
Nc1ccc2c(c1)Cc1ccccc1-2,64*,?,33%,-5%,?,34*,
COc1ccc(-c2cnc[nH]2)cc1,78*,7%,34%,9%[46.1 µM],19%,13,CHX counter-2=1%
COc1ccc([N+](=O)[O-])cc1C1NN=C(c2ccccc2O)S1 (configuration not stated),25,-8%,17%,?,?,9,
Cc1ccc(-c2cn(-c3ccccc3)c(=S)[nH]2)cc1C,113*,?,0%,?,-11%,64*,
Cc1ccc(S(=O)(=O)N2CCC(C(=O)N3CCC[C@H]3C(=O)NCC(C)C)CC2)cc1,27,16%[46.1 µM],0%,3%[46.1 µM],20%,-4,
Cc1ccc(O)c(NC(=O)C2CCCCC2)c1,34*,24%[46.1 µM],-8%,19%[46.1 µM],-7%,8,CHX counter-2=1%
Cc1ccc(-n2c(/C=C\c3ccc(F)cc3)nc3ccccc3c2=O)cc1Cl,nt,9%[46.1 µM],-5%,nt,nt,nt,
CCN(CC)Cc1c(O)ccc2occ(C(=O)c3ccccc3)c12,78*,nt,-7%,nt,-20%,39*,
O=C(c1ccc(N2CCCC2)c([N+](=O)[O-])c1)N1CCN(CCO)CC1,-5,nt,-10%,nt,2%,1,
Cc1ccc(OCC(=O)NNC(=O)CCC(=O)Nc2ccc(C)cc2C)cc1,35*,0%,-17%,11%,?,-2,CHX counter-2=-1%
COc1cc2c(cc1OC)CN(Cc1cc(OC)c3c(c1)OCO3)CC2,32,32%[46.1 µM],-2%,-26%[46.1 µM],15%,-3,
CCN(CC)c1ccc(/C=C(/C#N)C(=O)NC(C)C)o1,60*,-7%,41%,28%[46.1 µM],0%,26*,
COc1ccc(/C=N/NC(=O)c2nc(Cl)c(Cl)c(N)c2Cl)cc1COc1ccccc1F,-11,-22%,-29%,?,?,-4,
COc1ccc(C)cc1N1C(=N)/C(=C2/Nc3ccccc3S2)C(c2ccccc2)C1=O (configuration not stated),21*,-1%,25µM*,?,13%,-1,CHX counter-2=-2%
CC(c1ccco1)N(C(=O)c1cc(Cl)cc(Cl)c1)c1ccccn1 (configuration not stated),24*,-29%,15%,?,-25%,1,CHX counter-2=-1%
Cn1c(=O)c(C(=O)COC(=O)c2cc(C(F)(F)F)nc3c(C(F)(F)F)cccc23)c(N)n(CC2CC2)c1=O,-17,9%,nt,-23%,-4%[8.37 µM],-4,
C#CCCC/C(=C\C(=O)N(C)[C@H](C(=O)N(C)[C@H](C(=O)N(C)[C@H](C(=O)N(C)[C@H](C(N)=O)C(C)C)C(C)C)C(C)C)C(C)C)OC,nt,nt,-17%,nt,-23%,nt,
COC(=O)C1=C(C)N(CCCC(=O)O)C(=O)NC1c1ccc(Cl)cc1 (configuration not stated),nt,nt,-2%,nt,15%,nt,
